Activity calls are given as the source filed them. Rule for the calls: active = hit-call score of the fitted dose curve at least 0.9, where 1 is the maximum; inactive = score below 0.9.

Tested on in one experiment: not listed separately
Description: CCTE_Deisenroth_5AR_NBTE_donor: CCTE's 5alpha-reductase NanoBRET Target Engagement Assay […], Deisenroth Lab (AID 2284319). As to conditions: actives raise or lower the signal. In short, it runs like this: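 In this secondary endpoint, donor luminescence from SRD5A2-NanoLuc in transfected HEK293T flags artifacts. Test chemical (10 nM - 29.9 uM) is present five hours, tracer the last two; mock-tracer wells run plate-matched; data fitted bidirectionally against DMSO.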
Consider `COc1cc([N+](=O)[O-])ccc1N`, for which the compound was called inactive.
Consider `CCCCCCCCCCCCOS(=O)(=O)O`, for which the AC50 is 50 µM (active).
In the case of `CCCCCCCCCCCC`, the compound was called inactive.
The same measure, in the same setting: to `CCCCc1oc2ccccc2c1C(=O)c1cc(I)c(OCCN(CC)CC)c(I)c1` belongs “inactive”.
Regarding `O=C1OC2(c3ccccc31)c1cc(I)c(O)c(I)c1Oc1c2cc(I)c(O)c1I`, the AC50 is 2.23 µM (active).
Regarding `CCc1ccccc1O`, the outcome was inactive.
With `CCCCCCc1ccc(N)cc1`, the outcome was inactive.

The next experiment has as its system TTR (gene 7276). Put plainly: CCTE_GLTED_hTTR_0.5uM: CCTE's human Transthyretin (hTTR) Inhibition Assay, with 0.5uM TTR, Great Lakes Toxicology and Ecology Division (GLTED) Lab (AID 2284320).
Settings: not given
In short, it runs like this: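 Probe (ANSA) displacement from 0.5 uM human transthyretin was followed by fluorescence (ex 380, em 475) after a 2 h incubation with chemical. Activity was scored as signal loss and fitted positively relative to DMSO.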
In the case of `O=P(O)(O)CCC(F)(F)C(F)(F)C(F)(F)C(F)(F)C(F)(F)C(F)(F)C(F)(F)C(F)(F)F`, the concentration at half-maximal activity (AC50) was 2.24 µM (active).
On the same count and under the same terms, to `O=P(O)(O)CCC(F)(F)C(F)(F)C(F)(F)C(F)(F)C(F)(F)C(F)(F)F` belongs 6.47 µM (active).
On the same count and under the same terms, for `O=C(O)CCC(F)(F)C(F)(F)C(F)(F)C(F)(F)C(F)(F)F` the value was 3.12 µM (active); for `O=C(O)CCC(F)(F)C(F)(F)C(F)(F)C(F)(F)C(F)(F)C(F)(F)F`, 3.66 µM (active).
Take `O=C(CC(=O)C(F)(F)C(F)(F)C(F)(F)F)c1cccs1`: the AC50 was 0.193 µM (active).
As for `O=C(O)C(F)(F)OC(F)(F)C(F)(F)OC(F)(F)C(F)(F)OC(F)(F)C(F)(F)C(F)(F)C(F)(F)F`, the AC50 was 1.11 µM (active).

For the origin of these results see PubChem BioAssay (EPA / NIEHS).
